Screening results as filed in PubChem.
A selection: hits, their analogues and other compounds. The true share with any hit is near 1.7%.
IL1B cytotox – HUVEC cytotoxicity counter-screen, IL-1B stimulated | HUVEC cell count loss, Hoechst imaging | cell count reduction, % at 2 µM | actives 0.41% (n = 94,000) | AID 845;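 active = cell count reduction more than 3 SD above the screen-wide mean, cut at about 70% in these data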;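 also: normalized per plate to untreated control cells as the no-loss baseline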
VCAM1 TNFa inh – reduces TNF alpha induced VCAM1 expression in HUVEC; AID 802; inhibition, % at 2 µM; HUVEC TNFa-induced VCAM-1 immunofluorescence, high-content imaging; actives 0.48% (n = 95,000);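 active = inhibition above the batch mean plus 3 SD, with images confirmed as a hit by eye, cut at about 37% in these data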;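 also: 0% = TNF-stimulated DMSO wells and 100% = unstimulated control wells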
IL1B NFkB pot – enhances IL-1B driven NFkB nuclear translocation | AID 819 | HUVEC IL-1B NFkB p65 nuclear translocation imaging | activation, % at 2 µM | actives 0.3% (n = 94,000);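 active = activation above 40%, about the mean plus 3 SD, also judged a hit on visual image review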;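 also: percent activation is computed from the nuclear over cytoplasmic p65 intensity ratio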
NFkB transloc inh – blocks IL-1B driven NFkB nuclear translocation in HUVEC cells. HUVEC IL-1B NFkB p65 nuclear translocation imaging. inhibition, % at 2 µM. actives 0.43% (n = 94,000);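 active = inhibition above about 30% together with a positive call from visual inspection of the well image, limit read from the data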;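 also: nuclear over cytoplasmic p65 intensity ratio measured by imaging; 0% = IL-1B stimulated DMSO wells and 100% = unstimulated DMSO wells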
E-sel TNF inh – blocks E-selectin expression induced by TNF alpha; HUVEC TNFa-induced E-selectin immunofluorescence, high content; inhibition, % at 2 µM; actives 0.71% (n = 120,000);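 active = inhibition above the batch mean plus 3 SD, and confirmed as a hit on visual image review, cut at about 43% in these data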;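 also: 0% = TNF-stimulated DMSO wells and 100% = unstimulated control wells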
HUVEC tox TNFa – HUVEC cytotoxicity counter-screen, TNF alpha stimulated. HUVEC TNFalpha-stimulated, Hoechst cell count, imaging. cell count reduction, % at 2 µM. actives 0.17% (n = 93,000). AID 848;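 active = cell count reduction exceeding the screen mean by over 5 SD, scaled to untreated wells per plate, cut at about 78% in these data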;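 also: cells counted after 24 h of TNF alpha exposure following the 1 h pretreatment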
An asterisk follows results filed as active; ? = inconclusive; . = no result shown.

SMILES	IL1B cytotox	VCAM1 TNFa inh	IL1B NFkB pot	NFkB transloc inh	E-sel TNF inh	HUVEC tox TNFa
CCOC(=O)c1cnn(-c2nc3c(C)cccc3s2)c1C(F)(F)F	11.4	14.2	-2.6	2.6	5.5	-2.2
CCCSc1nc(C)c(-c2csc(C(C#N)=C3CCCC3)n2)cc1C#N	10.2	-14.7	-4.0	4.0	61.9*	0.0
COc1ccc2c(c1)CC/C2=N\NC(=O)c1ccccc1	.	.	.	.	-14.6	.
Brc1ccccc1-c1nnc2sc(Cc3ccccc3)nn12	-20.2	13.6	59.1*	-59.1	-13.4	-6.7
CCCS(=O)(=O)N1CCC(C(=O)NCCCOC)CC1	-62.6	-10.4	22.7	-22.7	100.0*	-2.6
O=c1c(Cl)c(NCc2ccccc2Cl)cnn1C12CC3CC(CC(C3)C1)C2	.	.	.	.	14.5	.
CC(C)N1CC(O)=C(c2nc3ccccc3[nH]2)C1=N	-7.6	.	18.2	-18.2	.	100.0*
CCCC(=O)Nc1c2c(nn1-c1ccc(C)cc1C)CSC2	82.8*	-10.1	-15.3	15.3	-25.5	15.6
O=S(=O)(c1ccc(Cl)cc1)c1snnc1-c1ccccc1	16.3	49.9*	-9.1	9.1	5.5	10.5
Cc1ccc(S(=O)(=O)N2CCC(C(=O)NCCc3ccccn3)CC2)cc1	.	.	.	.	9.0	.
CCn1c(NCc2c[nH]c3ccccc23)nc2ccccc21	5.5	11.5	10.5	-10.5	-4.2	-19.2
O=C(CSc1nnc(-c2ccccc2)n1Cc1ccco1)NCc1ccc2c(c1)OCO2	7.9	15.3	59.1*	-59.1	11.0	-6.3
NC1=Nc2cccc3cccc1c23	.	.	.	.	6.2	.
O=C(OCn1ncc(Br)c(Br)c1=O)c1ccccc1Cl	43.8	34.3	-87.5	64.7*	.	32.2
Cc1c(C(=O)OC(C)C)[nH]c2c1C(=O)CC(C)(C)C2	87.3*	3.5	-95.9	95.9*	20.7	-6.0
CCOC(=O)C(C(=O)NCc1ccc(F)cc1)c1ncc(C(F)(F)F)cc1Cl (stereo unspecified)	85.8*	3.0	-19.5	19.5	9.5	11.9
CCCCn1c2nc3ccccc3nc2c2c(=O)n(CCC(C)C)cnc21	1.5	10.9	-3.1	3.1	18.8	-30.6
COc1ccc(OC)c(NC(=O)c2ccccc2NS(=O)(=O)c2cccc3cccnc23)c1	7.5	-8.6	-7.4	7.4	2.9	-5.9
COc1ccc(CNC(=O)Cn2nc(C(F)(F)F)c3c2CCC3)cc1	94.1*	-21.8	-34.6	34.6*	-10.4	-27.7
BrC(=C\c1ccccc1)/C=N/N1CCN(c2ccccn2)CC1	-29.7	-5.9	11.9	-11.9	-5.1	13.3
O=C(NCC1COCCO1)C1CCN(S(=O)(=O)c2ccccc2)CC1 (stereo unspecified)	94.3*	1.6	-96.5	96.5*	-13.3	5.0
O=C1C2CCCN2C(c2ccccc2)N1c1nccs1 (stereo unspecified)	-45.7	-8.5	?	-67.1	84.7*	-14.5
CCc1ccc(C(=O)Cn2ncc(Cl)c(Cl)c2=O)cc1	5.1	16.0	-55.9	55.9*	0.3	-12.9
CCOC(=O)COc1ccc2cc(C(=O)OCC)c(=O)oc2c1	-2.8	15.9	-1.5	1.5	.	-10.9
O=C(NNC(=O)C1CCN(Cc2ccc(F)cc2Cl)CC1)Nc1ccc([N+](=O)[O-])cc1	.	.	.	.	14.3	.
SMILES	IL1B cytotox	VCAM1 TNFa inh	IL1B NFkB pot	NFkB transloc inh	E-sel TNF inh	HUVEC tox TNFa
CCOC(=O)c1cnn(-c2nc(CC)nc3sc4c(c23)CCC4)c1N	-30.1	91.9*	-9.5	9.5	.	76.5
Cn1c(=O)[nH]c(=O)c2c1nc(SCCO)n2CC(O)COc1ccccc1 (stereo unspecified)	.	.	.	.	-8.9	.
N#Cc1c2c(c(NCc3ccco3)n3c1nc1ccccc13)CCC2	-7.1	52.4	-6.3	6.3	.	84.2*
C[C@@]12CC(=O)NC1N(C(=O)c1cccc(C(F)(F)F)c1)C(c1ccccc1O)C2 (stereo partly specified)	-5.4	9.7	10.4	-10.4	10.2	-8.1
O=C(c1ccc(COCC(F)(F)F)o1)N1CCCCCC1	18.3	-14.0	1.6	-1.6	73.6*	-21.8
CCOC(=O)c1cccc(NC(=O)C2CCN(S(=O)(=O)c3cccs3)CC2)c1	19.2	14.0	-11.6	11.6	7.2	-19.4
CCOC(=O)c1ccc(COC(=O)c2cc3ccccc3oc2=O)o1	76.3*	-5.4	-2.5	2.5	2.2	6.1
